Screening data deposited in PubChem BioAssay by National Center for Advancing Translational Sciences (NCATS).
This is a sample that favours compounds with a hit; in the whole collection about 8.7% have one here.
BAZ2B inh = inhibitors of human BAZ2B bromodomain | Q9UIF8 | AlphaScreen BAZ2B-H3K14Ac peptide displacement | Potency, µM (top dose mostly 114 µM), inactives show at the top dose activity change, negative = inhibition, most hits filed as inhibitors | actives 4.4% (n = 360,000); also: % is scaled to controls: 0 for no effect and ±100 for the full control effect; nearly all actives have a fitted effect of over 60% in size
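Multi-concentration screen (max 110 uM) measuring displacement of acetylated histone H3 peptide from BAZ2B by AlphaScreen, using 50 nM protein, 50 nM peptide and 10 ug/mL streptavidin donor plus Ni-chelate acceptor beads.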
HP1b chromo inh = HP1-beta chromodomain-methylated histone interaction inhibition | Potency, µM (series often up to 114 µM), without a hit: at the highest dose activity change, negative = inhibition, most hits filed as inhibitors | AID 540317 | actives 0.56% (n = 390,000) | AlphaScreen HP1-beta / biotin-H3K9me3 peptide binding | P83916; also: nearly all actives have a fitted effect of over 70% in size
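HP1-beta protein (50 nM final) preincubated 30 min at room temperature with biotinylated H3(1-18)K9me3 peptide (50 nM) in PBS pH 7.4, 0.01% Tween-20, then compound added for 30 min. AlphaScreen streptavidin donor/nickel chelate acceptor beads (10 ug/mL final), 30 min dark, luminescence read.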
G9a inh = blocks human histone lysine methyltransferase G9a; G9a H3K9 monomethylation, AlphaScreen, 2 h; actives 8.8% (n = 350,000); Q96KQ7; Potency, µM (highest dose often 102 µM), for inactives: at the top dose activity, negative = inhibition, usual class: inhibitors; also: % is scaled to controls: 0 for no effect and ±100 for the full control effect; nearly all actives have a fitted effect of over 75% in size
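Quantitative HTS format: methyltransferase activity on a biotin-tagged H3K9 peptide is measured by AlphaScreen, using a rabbit anti-monomethyl-H3K9 antibody with streptavidin donor and anti-IgG acceptor beads. Final levels are 20 nM enzyme, 500 nM peptide, 20 uM SAM; 2 h RT.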
JMJD2A Tudor = JMJD2A Tudor domain (human) inhibition | actives 4.4% (n = 390,000) | AID 504339 | O75164 | AlphaScreen JMJD2A-Tudor / H3K4me3 peptide binding | Potency, µM (doses to about 114 µM), for inactives: at the top dose activity change, negative = inhibition, most hits filed as inhibitors; also: % is scaled to controls: 0 for no effect and ±100 for the full control effect; nearly all actives have a fitted effect of over 50% in size
Target sequence (O75164 whole entry, looked up, the tested form may be a part): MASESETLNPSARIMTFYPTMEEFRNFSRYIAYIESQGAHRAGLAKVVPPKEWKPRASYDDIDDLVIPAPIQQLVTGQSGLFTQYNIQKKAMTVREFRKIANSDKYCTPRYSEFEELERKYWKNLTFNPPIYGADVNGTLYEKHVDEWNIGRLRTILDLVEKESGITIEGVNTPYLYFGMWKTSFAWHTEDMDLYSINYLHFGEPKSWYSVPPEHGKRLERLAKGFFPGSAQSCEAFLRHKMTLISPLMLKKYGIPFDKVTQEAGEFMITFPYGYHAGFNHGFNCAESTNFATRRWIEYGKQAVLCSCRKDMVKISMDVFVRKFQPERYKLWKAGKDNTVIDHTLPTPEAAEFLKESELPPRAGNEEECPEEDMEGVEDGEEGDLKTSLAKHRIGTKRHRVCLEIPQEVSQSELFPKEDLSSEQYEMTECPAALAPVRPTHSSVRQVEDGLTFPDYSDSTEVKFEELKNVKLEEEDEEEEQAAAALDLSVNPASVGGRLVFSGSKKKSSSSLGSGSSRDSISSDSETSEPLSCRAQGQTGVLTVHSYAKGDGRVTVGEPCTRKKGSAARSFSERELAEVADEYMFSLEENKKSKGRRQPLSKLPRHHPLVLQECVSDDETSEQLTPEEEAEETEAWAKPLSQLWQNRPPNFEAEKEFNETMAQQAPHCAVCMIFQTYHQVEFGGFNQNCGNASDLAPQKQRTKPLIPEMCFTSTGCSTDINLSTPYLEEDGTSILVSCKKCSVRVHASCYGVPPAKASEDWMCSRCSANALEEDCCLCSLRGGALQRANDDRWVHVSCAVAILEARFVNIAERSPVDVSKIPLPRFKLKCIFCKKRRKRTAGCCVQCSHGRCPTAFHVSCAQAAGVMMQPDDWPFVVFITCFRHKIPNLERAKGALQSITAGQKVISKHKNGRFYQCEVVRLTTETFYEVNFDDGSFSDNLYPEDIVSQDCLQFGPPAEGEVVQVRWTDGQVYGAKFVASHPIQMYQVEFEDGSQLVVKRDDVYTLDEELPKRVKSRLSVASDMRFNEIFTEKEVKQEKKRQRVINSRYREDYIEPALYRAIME
ALOX12 inh = inhibitors of human 12S-lipoxygenase ALOX12; Potency, µM (doses to about 108 µM), inactives show at the highest dose activity change, negative = inhibition, actives largely listed as inhibitors; AID 1671190; purified 12hLO, xylenol orange hydroperoxide absorbance; P18054; actives 1.1% (n = 580,000); also: % is scaled to controls: 0 for no effect and ±100 for the full control effect
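Hydroperoxide product was detected by ferrous iron/xylenol orange as the 573 to 405 nm absorbance ratio. Arachidonic acid at 40 uM (final) was turned over for 30 min at room temperature by 150 nM human 12hLO, pH 7.0 Hepes buffer, after 15 min compound preincubation.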
Sfp inh = inhibitors of Bacillus subtilis Sfp phosphopantetheinyl transferase | Biochemical Sfp PPTase activity, qHTS | Q9F4F7 | AID 1490 | actives 3.5% (n = 310,000) | Potency, µM, without a hit: largest response in the series, negative = inhibition, hits mostly inhibitors;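 also: the enzyme is Sfp with the accession as filed and its product quenches rhodamine fluorescence; 0% = enzyme reaction without inhibitor and -100% = no enzyme wells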
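After 15 min at room temperature with compound, 15 nM Sfp received 5 uM rhodamine-CoA plus 12.5 uM BHQ-2-ybbR (50 mM Hepes pH 7.6, 10 mM MgCl2). Rate came from the fluorescence difference over 30 min, ex 525/em 598 nm.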
An asterisk follows results filed as active; ? = inconclusive; . = no result shown; ! = not confirmed by another sample; [ ] = remark or other dose. Calls follow the shape of the dose curve; as a rule, active = well fitted curve in the direction sought with a large enough effect; inconclusive = small, poorly fitted or top-dose-only effect, or another doubt; inactive = no such curve, though single readings can be large; an effect the other way counts as inactive or inconclusive. Potency is read from the fitted curve at half-maximal effect.

SMILES	BAZ2B inh	HP1b chromo inh	G9a inh	JMJD2A Tudor	ALOX12 inh	Sfp inh
Cc1cc(C)cc(OCCC(=O)Nc2c(C)nn(C)c2C)c1	.	.	.	.	-3%	.
Cc1cccc(N2CCN(C(=S)Nc3ccc4nc(N5CCN(C)CC5)cc(C)c4c3)CC2)c1C	?	23%	-5%[59 µM]	-29%	-20%	-28%
CC(C)c1ccc(NC(=S)NN2C(C)CCCC2C)cc1 (stereo not drawn)	-15%	34%	18%	-13%	28µM*	10%
O=C(CN1CCN(Cc2ccccc2)C1=O)NCc1ccc(Cl)cc1	1%	26%	0%[59 µM]	11%	0%	19%
O=C1C2C3C=CC(C4CC34)C2C(=O)N1/N=C/c1c[nH]c2ccccc12 (stereo not drawn)	21%	38%	50µM*	-10%	-16%	-8%
COc1ccc(Nc2c(-c3ccc(C)cc3)nc3cnccn23)cc1	?	-13%[57 µM]	50µM*	45µM*	?	5%
CCCCCCCCS(=O)CCCCC(=O)O (stereo not drawn)	.	.	.	.	22%	.
COC(=O)C1=C(C)N(Cc2ccccc2)C(=S)NC1c1ccc(Cl)cc1 (stereo not drawn)	.	.	.	.	35µM*	.
O=C(CSCC(=O)Nc1ccccc1)N/N=C/c1c(O)ccc2ccccc12	-2%	17%	1.6µM*	-31%	?	-7%
Cc1ccc(S(=O)(=O)N2CCC(C(=O)NC3CCCC3)CC2)cc1Cl	1%	18%	-7%[59 µM]	100µM*	18%	24%
CC(=O)Nc1ccc(C2=NN(CC#N)C(=O)SC2)cc1	-2%	28%	48%[12.7 µM]	2%	-7%	14%
CC1CCc2c(nc3ncnn3c2NCCN(C)C)C1 (stereo not drawn)	-25%	12%	4µM*	56µM*	9%	-10%
Cc1cccc(NC(=S)N(CCCN2CCCC2)Cc2cccn2Cc2ccc(Cl)cc2)c1	?	-15%	45µM*	?	?	-7%
CC(=O)Nc1ccc(NS(=O)(=O)c2ccccc2)c2ccccc12	5%	66%	9%	-7%	0%	-7%
CN(C1CCCCC1)S(=O)(=O)CCNC(=O)c1ccccc1	12%	7%	-7%	-10%	-64%	.
O=C(CSc1nc2ccc(Cl)cc2[nH]1)c1c[nH]c2ccccc12	-19%	30%	20µM*	-10%	-23%	23%
O=C1OC2(CCCC2)OC(=O)C1=Cc1c[nH]c2ccccc12	-2%	41%	.	89µM*	10%	9%
COC(=O)C1=C(C(=O)OC)[C@@H]2N(C)c3ccc(OC)cc3[C@@]23C[C@@H](C(=O)OC)N(C(=O)C2CCC2)C3=N1	11µM*	?	?	25µM*	.	10%
CN(CC(=O)Nc1ccc(N2CCOCC2)cc1)CC(=O)Nc1ccc(N2CCOCC2)cc1	-12%	27%	?	-29%	-3%	-7%
CC(C)(C)c1ccc(-c2cc(C[C@H]3CNCC[C@H]3CC(=O)NCc3ccc(F)cc3)no2)cc1	.	.	.	.	22µM*	.
COCC(=O)N1CCN(Cc2nc(C(C)C)no2)CC1	.	.	.	.	13%	.
Cc1ccc(S(=O)(=O)Nc2nc(-c3ccc(F)cc3)cs2)cc1	?	-15%	50µM*	-34%	?	-2%
O=C(O)c1cc(Br)ccc1NN=C1CCCCC1	-36%	-8%	2.8µM*	-27%	?	22%
COc1cccc(NC(=O)CCc2ccccc2)c1	42%	51%	19%[12.7 µM]	-10%	-9%	.
CCCCCCSc1ccc(-c2nc3ccc(Cl)cn3c2NC2CCCCC2)cc1	.	36%	.	?	-24%	.
SMILES	BAZ2B inh	HP1b chromo inh	G9a inh	JMJD2A Tudor	ALOX12 inh	Sfp inh
COc1cc(O)c(C(C)=O)c(OC)c1	.	46%	.	-23%	5%	-11%
CC1=C(CC(=O)O)c2cc(F)ccc2/C1=C\c1ccc(S(C)=O)cc1 (stereo not drawn)	0%	27%	8.4µM*!	-32%	-2%	79µM*!
COc1cccc(CN2CCN(Cc3cc4ccccc4[nH]3)CC2CCO)c1 (stereo not drawn)	?	9%	-34%	-25%	0%	12%
COc1ccsc1NC(=O)OCc1ccc(Cl)cc1	?	-16%	50µM*	?	?	-13%
COCCN1C(=O)c2cccn2CC1CNC(=O)Cc1cccc(OC)c1 (stereo not drawn)	.	.	.	.	-3%	.
COc1ccccc1OCC#CCN1CCC(Cc2ccccc2)CC1	.	.	.	.	-55%	.
CCn1ccnc1CN(C)Cc1cn(-c2ccc(C)cc2)nc1-c1cccc(C)c1	40µM*	?	32µM*	?	-4%	?
CC(C)[C@H](NC(=O)c1ccccc1Cl)C(=O)Nc1nc(-c2ccccn2)cs1	32µM*	18%	-4%	45µM*	40%	?
COc1ccc(-c2cc(C(F)(F)F)nc(-n3cc(Cl)cn3)n2)cc1	8%	28%	11%[12.7 µM]	-20%	-18%	?
CCN(CC)S(=O)(=O)c1cccc(-c2csc(C)n2)c1	0%	43%	-17%[59 µM]	7%	8%	6%
CCN(CC)c1ccc(/C=N/NC(=O)CNC(=O)c2ccc3c(c2)OCCO3)cc1	-31%	0%	45µM*	-33%	8%	4%
Cc1ccc(C(=O)NCCCNC(=O)c2ccccn2)cc1	-14%	25%	17%	-12%	18%	11%
O=C(COC(=O)Cc1c(Cl)cccc1Cl)Nc1ccc2[nH]c(=O)[nH]c2c1	-1%	16%	50µM*	-14%	?	.
CN(C)C(=O)N1CCCC(c2nnc3n2CCNC3)C1 (stereo not drawn)	.	.	.	.	-29%[6.33 µM]	.
COc1cccc(C(=O)NCCS(=O)(=O)N(C)Cc2ccccc2)c1	2%	19%	45µM*	-14%	-20%	.
Cc1ccccc1-n1c(=O)cc(N2CCN(C(=O)c3ccco3)CC2)[nH]c1=O	8%	2%	?	-15%	22%[57.4 µM]	79µM*
Cc1nc2ccc(C(=O)N3CCCn4nc(CO)cc4C3)cc2o1	.	.	.	.	111%	.
C=CCn1c(SCC(=O)c2ccc(O)c(O)c2)nnc1-c1ccccc1OC	50µM*	26%	5µM*	?	?	-23%
COc1ccc(CCNC(=O)CCc2ccc(OC)cc2)cc1	-1%	48%	29%	-18%	.	6%
C#CCOCCOCCOCCNc1nc(N2CCN(C(=O)[C@H](CCCCN)n3cc([C@@H](N)CO)nn3)CC2)nc(N2CCN(C(=O)[C@H](Cc3cc4ccccc4[nH]3)n3cc([C@@H](N)Cc4ccc(O)cc4)nn3)CC2)n1	32µM*	.	-4%[12.7 µM]	.	.	-3%
COc1ccc(COC(=O)N/C=C/c2ccco2)cc1	-28%	24%	50µM*	-3%	?	-10%
CC(=O)Nc1ccc(CN2CC(N3CCc4ccccc43)C2)cc1	.	.	.	.	8%[6.33 µM]	.
Cn1c(=O)c2cc(S(=O)(=O)NC(C(=O)Nc3cccnc3)c3ccccc3)ccc2n(C)c1=O (stereo not drawn)	8%	43%	8.9µM*	-12%	-28%	-7%
